Laboratory results as given in PMC5540273 (PLoS ONE, 2017).
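Further: KINOMEscan kinase panel screen.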

What follows are compounds tested on EPHA7. Settings: concentration: 1 μM,replicates: in singlicate; n = 1.
In the case of CS(=O)(=O)c1cccc(CNc2nc(Nc3ccc4c(c3)[C@@H]3C[C@@H]4CNC3=O)ncc2C(F)(F)F)c1, the “%Inh” value is reported as 63%. For CSc1nccc(-c2c(-c3ccc(F)cc3)ncn2CCCN2CCOCC2)n1.Cl [SB-217146], the “%Inh” value was 0%. In the case of O=C1NCCc2[nH]c(-c3ccncc3)cc21, the “%Inh” value is reported as 0%. FC(F)(F)c1cc(Br)cc(Nc2nccc(-c3cnn4ncccc34)n2)c1 [GW810578] was tested, and the “%Inh” value was 0%. In the case of CN(c1ccc2c(c1)nc(NCc1ccc(F)cc1)n2C)c1ccnc(Nc2ccc(CS(C)(=O)=O)cc2)n1.Cl [GW813244], the “%Inh” value is reported as 0%. For Cc1ccc(CC(=O)N2CCc3cc(-c4cn(C)c5ncnc(N)c45)ccc32)cc1 [GSK2634758], the “%Inh” value was 4%. In the case of O=C(NCC1CC1)c1ccc(-c2cc(C(=O)NC3CC3)ccc2F)cc1 [GW810445], the “%Inh” value is reported as 0%. CCn1c(-c2nonc2N)nc2cncc(Br)c21 [SB-738004] was tested, and the “%Inh” value was 0%. In the case of CN1CCN(CCCNc2nccc(-c3c(-c4ccc(F)cc4)nn4cc(C(N)=O)ccc34)n2)CC1 [GW622475], the “%Inh” value is reported as 8%. With O=C(NOCC1CC1)c1cc(Br)c(F)c(F)c1Nc1ccc(I)cc1Cl the “%Inh” value was 0%. In the case of Cc1n[nH]c2cc(Nc3ccnc(Nc4cccc(CN5CCOCC5)c4)n3)ccc12 [GW682569], the “%Inh” value is reported as 0%. For C[C@@H]1CCN(C(=O)N2CCCC2)C[C@@H]1N(C)c1ncnc2[nH]ccc12, the “%Inh” value was 0%. For CS(=O)c1ccc(-c2coc3ccc(-c4n[nH]c(=O)o4)cc23)cc1 (stereo not shown), the “%Inh” value was 0%. For CC(C(=O)NC1CCN(c2ccnc(Nc3ccc(F)cc3)n2)C1)c1ccc(Cl)cc1 (stereo not shown) [GSK1379713], the “%Inh” value was 5%. With COC(=O)Nc1nc2cc(Oc3ccc(NC(=O)Nc4cc(C(F)(F)F)ccc4Cl)cc3)ccc2[nH]1.Cl [GW697465] the “%Inh” value was 84%. For Cn1ccc2ncnc(Oc3ccc(NC(=O)Nc4cccc(C(F)(F)F)c4)c(F)c3)c21, the “%Inh” value was 93.8%. O=c1[nH]cc(-c2ccc(O)cc2)c2sc(-c3ccncc3)cc12 [GSK1033723] was tested, and the “%Inh” value was 0%. Cc1ccc2c(-c3ccnc(Nc4ccc(C(F)(F)F)cc4)n3)cnn2n1 [GW819776] was tested, and the “%Inh” value was 0%. With CN1CCN(CCNc2nc3cc(Oc4ccc(NC(=O)Nc5cc(C(F)(F)F)ccc5F)cc4)ccc3[nH]2)CC1.Cl.Cl [GW768504] the “%Inh” value was 0%. With Cc1ccc(C(=O)Nc2ccc(Oc3ccc4nc(NC(=O)C5CC5)cn4c3)c(F)c2)c(=O)n1-c1ccccc1 the “%Inh” value was 74%. Nc1nccc(-c2ccc3c(N)n[nH]c3c2)n1 [GSK1034945] was tested, and the “%Inh” value was 6%. In the case of COc1cccc(CNC(=O)NC2CCN(c3ccnc(Nc4cc(OC)c(OC)c(OC)c4)n3)C2)c1 (stereo not shown) [GSK1379765], the “%Inh” value is reported as 6%. For Cn1ccc2ncnc(Oc3ccc(NC(=O)Nc4cccc(C(F)(F)F)c4)c(Cl)c3)c21, the “%Inh” value was 82%. CCNCC(Cc1ccccc1)NC(=O)c1cc(Br)c(-c2ccnc3[nH]ccc23)s1.Cl.Cl (stereo not shown) [GSK1383280] was tested, and the “%Inh” value was 9%. For Cc1cccc(-c2nc(Nc3ccncc3)c3sccc3n2)n1 [GW869641], the “%Inh” value was 6%. With Cn1ccc2ncnc(Oc3ccc(NC(=O)Nc4cc(C(C)(C)C)on4)c(Cl)c3)c21 the “%Inh” value was 90%. COc1cc2ncn(-c3cc(OCC4CCCCC4)c(C(N)=O)s3)c2cc1OC [GSK204559] was tested, and the “%Inh” value was 17%. For CCn1c(-c2nonc2N)nc2cncc(CNC3CCNCC3)c21.Cl [SB-747651], the “%Inh” value was 9%. For O=C(Nc1cccc(C(F)(F)F)c1)c1cccc(Oc2ccc3nccn3n2)c1, the “%Inh” value was 5%. COC(=O)c1cccc(NC(=O)NC2CCN(c3ccnc(Nc4cc(OC)c(OC)c(OC)c4)n3)C2)c1 (stereo not shown) [GSK1379767] was tested, and the “%Inh” value was 4%. In the case of Cn1cc(-c2cccc3c(N)c(C(N)=O)nnc23)cn1, the “%Inh” value is reported as 6%. For CCN1CCN(CCCC(=O)Nc2n[nH]c3nc(-c4ccc(O)cc4)c(Br)cc23)CC1 [SB-731579], the “%Inh” value was 0%. With COc1cccc(OC)c1C(=O)Nc1cccc(-c2nn3ccccc3c2-c2ccnc(Nc3cccc(F)c3)n2)c1 [GSK361065] the “%Inh” value was 14%. With Cl.Cl.NC[C@H](CC1CCCCC1)NC(=O)c1ccc(-c2ccnc3[nH]ccc23)s1 [GSK1581428] the “%Inh” value was 14%. In the case of COc1cc2c(Nc3ccc(NC(=O)c4ccccc4)cc3)ncnc2cc1OCCCN1CCOCC1 [GSK301329], the “%Inh” value is reported as 6%. In the case of CC(=O)Nc1ccc(-c2cc3ncnc(SCC(=O)O)c3s2)cc1, the “%Inh” value is reported as 0%. C[C@@H]1CNc2c(sc3ccc4nc(-c5ccc(O)cc5)ccc4c23)C(=O)N1 was tested, and the “%Inh” value was 0%.
